Source: PubChem BioAssay (National Center for Advancing Translational Sciences (NCATS))
Pf growth 48h: P. falciparum growth inhibition at 48 hours (one generation); P. falciparum luciferase growth in erythrocytes, 48 h; AID 504832; actives 5.9% (n = 310,000); Potency, µM (top dose mostly 28.7 µM), for inactives: at the highest dose activity change, negative = inhibition, usual class: inhibitors; also: potency is read from the fitted curve at half-maximal effect; % is scaled to controls: 0 for no effect and ±100 for the full control effect
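A one-generation exposure of luciferase-tagged malaria parasites in RPMI 1640/Albumax erythrocyte culture, 37 C and 5% CO2. Inhibition is inferred from decreased luminescence after adding detection reagent.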
Pf growth 96h: inhibits malaria parasite growth, 96 h; actives 6.9% (n = 320,000); Potency, µM (titrated, usually from 28.7 µM), without a hit: at the top dose activity change, negative = inhibition, usual class: inhibitors; P. falciparum luciferase reporter growth, 96 h; AID 504834; also: potency is read from the fitted curve at half-maximal effect; % is scaled to controls: 0 for no effect and ±100 for the full control effect
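Luminescence readout: decreased luciferase signal marks inhibited growth of reporter-expressing P. falciparum in infected red cells (2% hematocrit, 0.05% parasitemia final), exposed to compound two generations (96 h, 37 C, 5% CO2).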
Cycloheximide cs: affects cycloheximide protein synthesis inhibition readout, counter-screen. cell reporter, cycloheximide protein synthesis inhibition counterscreen. max response, %. actives 12% (n = 300,000); in the data active = max response mostly above about 13%, no sharp cut-off; inactive = mostly below about 14%; also: read at 38.3 µM for the half of the compounds with a filed dose; 0% is about no effect
Shiga inhibitor: blocks Shiga toxin action in Vero cells; Vero cells, Shiga toxin protein synthesis inhibition reporter; inhibition, % at 38.7 µM; actives 9.2% (n = 290,000); in the data active = inhibition mostly above about 28%, no sharp cut-off; inactive = mostly below about 43%; also: 0% is about no effect
NS1 inh: blocks influenza NS1 protein function | AID 2326 | Potency, µM (top dose mostly 46.1 µM), for the others: at the highest dose activity, positive = more growth | actives 0.4% (n = 270,000); calls by dose curve; also: potency is read from the fitted curve at half-maximal effect; actives are rising curves; nearly all actives have a fitted effect of over 50% in size
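Recovery from NS1-induced slow growth read by OD600 in budding yeast switched to galactose assay medium (pH 6.0, -URA) at 1:100 dilution. Compound 23 nl per well; the matching strain lacking NS1 serves as control.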
* marks the source's active call; other numbers are inactive results; i = inactive; ? = inconclusive; · = not tested or not shown; [ ] = remark or other dose. A selection: hits, their analogues and other compounds. The true share with any hit is near 21%. Unless noted, calls follow the shape of the dose curve; as a rule, active = well fitted inhibition curve with a large enough effect; inconclusive = small, poorly fitted or top-dose-only effect, or another doubt; inactive = no such curve, though single readings can be large or run the other way.

SMILES	Pf growth 48h	Pf growth 96h	Cycloheximide cs	Shiga inhibitor	NS1 inh
COC(=O)CN(n1cnnc1)S(=O)(=O)c1ccccc1	8.6%	11.7µM*	9.0	-15.9	?
Cn1c(CNC(=O)Nc2ccccc2)nnc1SCc1ccccc1	19.1%	·	-1.8	-2.5	-4.8%
O=C1c2ccccc2CCC1C(O)c1ccccn1 (stereo not drawn)	59.7%	-18.9%	39.2*	45.9	0.6%
CC(=O)Nc1c(C(=O)N2CCN(c3ncccn3)CC2)cnn1-c1ccccc1Cl	·	·	·	·	1.7%
CC(C)c1ccc(NCCC(=O)c2cccs2)cc1	45.5%	22.5%	59.6*	140.2*	-28.4%
CC1=C(C(=O)OCc2ccccc2)C(c2ccc(Cl)cc2)NC(=O)N1CCCCCC(=O)O (stereo not drawn)	?	11.7µM*	-3.6	-21.6	-2.9%
Cc1ccc(OCC(=O)Nc2cccc(S(=O)(=O)N3CCCCCC3)c2)c([N+](=O)[O-])n1	?	-16.3%	1.0	8.8	·
Cc1ccc(NC(=O)c2cc3ccccc3oc2=O)cc1S(=O)(=O)N(C)C	298.2%	i	0.3	-21.6	·
N#Cc1cc([N+](=O)[O-])ccc1N1CCN(c2ccccc2O)CC1	-23.0%	-57.4%	43.3*	71.1*	·
CSc1ccc(/C=N/NC(=O)c2cccs2)cc1	-46.1%	?	52.1*	66.3*	-1.9%
CC(=O)c1cccc(S(=O)(=O)NCC2CCCCC2)c1	10.2%	29.3%	9.7	-8.0	1.9%
CCCC(=O)Nc1cccc(-c2cn3cccnc3n2)c1	23.2%	?	22.9*	36.9	·
O=C(Nc1ccc(NC(=O)c2ccco2)nc1)c1cccc(F)c1	156.8%	21.6%	39.9*	82.0*	-22.8%
CC(C)Sc1nnc(SCC(=O)NCCCN2CCCC2=O)s1	14.4%	?	·	·	·
C(=N\Nc1ccccn1)/c1cccnc1	32.4%	?	23.5*	·	4.6%
O=S(=O)(NCc1ccccc1)c1ccc(S(=O)(=O)N2CCCCC2)cc1	15.0%	5.22µM*	-3.3	41.6	3.2%
CCCCc1c(O)nc(SCC(=O)NCC2CCCO2)[nH]c1=O (stereo not drawn)	-2.6%	-6.2%	-5.6	-3.2	4.2%
Cc1ccc(S(=O)(=O)Nc2nc3ccccc3s2)cc1	·	?	-3.8	-10.9	-20.7%
Cc1ccc(S(=O)(=O)NC(Cc2ccccc2)C(=O)O)cc1 (stereo not drawn)	0.0%	14.2%	-4.7	11.9	-1.0%
COC(=O)c1ccc(S(=O)(=O)N2CCN(CCO)CC2)n1C	7.3%	-9.0%	0.4	8.9	-3.5%
CCc1nc2ccc(C(=O)N3CCN(c4ccccc4F)CC3)cc2nc1CC	-7.2%	?	-0.6	-1.2	7.5%
O=C(O)CCC(=O)NNc1ccccc1[N+](=O)[O-]	-7.6%	-8.1%	5.8	14.0	-4.0%
COc1ccc(-c2nc(CSCC(=O)NCc3ccc4c(c3)OCO4)c(C)o2)cc1	·	5.86µM*	-3.8	-14.2	-11.7%
O=C(Nc1ccc(F)cc1)c1oc2ccccc2c1NC(=O)C1CC1	?	7.1%	-1.2	-5.7	-9.5%
Cc1ccc(N(C)C(=O)CC(C)S(=O)(=O)c2ccc3c(c2)NC(=O)CO3)cc1 (stereo not drawn)	18.8%	3.7µM*	-3.5	-6.4	-1.0%
SMILES	Pf growth 48h	Pf growth 96h	Cycloheximide cs	Shiga inhibitor	NS1 inh
CCn1c(N2CCN(C(=S)Nc3ccc(OC)cc3)CC2)nc2ccccc21	-15.4%	22.5%	1.0	-3.0	-4.4%
O=C(CSc1nnc(CN2CCOCC2)n1-c1ccc(Cl)cc1)N1CCc2ccccc21	·	·	·	·	-14.8%
Cn1nc(C(=O)NCCCN2CCCCC2)c2c1-c1ccccc1SC2	-21.2%	?	-2.1	-11.9	-6.7%
NC(=O)c1ccccc1NCC(=O)c1ccc(F)cc1	33.6%	37.5%	29.1*	48.0*	-5.7%
CC(C)NC(=O)c1cc(-c2ccc3c(c2)OCO3)on1	64.3%	?	26.3*	104.5*	-10.1%
O=C(CNC(=O)c1ccco1)N/N=C/c1c[nH]c2ccccc12	?	98.7%	5.5	-3.7	·
Cc1ccccc1CN1CCN(Cc2ccccc2)CC1	12.3%	12.3%	1.0	8.8	-3.6%
CCOc1ccc(N2C(=O)CC(N3CC(C)OC(C)C3)C2=O)cc1 (stereo not drawn)	23.6%	·	0.6	-8.8	-34.6%
OC1(C#CCN2CCCC2)c2ccccc2-c2ccccc21	11.7µM*	?	1.3	-8.7	0.4%
C=CCc1ccc(OCc2ccc(C(=O)OC)o2)c(OC)c1	·	53.7%	62.6*	86.9*	-10.3%
O=C(CSc1nc2ccccc2c(=O)[nH]1)NCc1ccc(Cl)cc1	·	10.9%	-4.0	-14.1	4.2%
CCCC(=O)Nc1ccc(-c2cn3cccnc3n2)cc1	55.6%	-24.4%	30.7*	38.7*	-2.3%
Cn1cc(CN2CCN(CCO)CC2)c(-c2ccc(Oc3ccccc3)cc2)n1	0.3%	45.6%	-2.6	11.7	6.0%
COc1cccc(CN2CCN(CC#Cc3ccccc3)CC2CCO)c1 (stereo not drawn)	-2.5%	?	-2.2	-11.7	3.0%
CCN(CC)CCC#CC1(O)c2ccccc2-c2ccccc21	-10.4%	3.29µM*	-3.7	·	2.9%
CCC/C(O)=C1\C(=O)CC(c2ccccc2)CC1=NCCc1c(C)[nH]c2ccc(C)cc12 (stereo not drawn)	1.85µM*	?	-1.1	12.0	-9.5%
CCCCCCCCCCCCCC[n+]1ccc(C)cc1	0.849µM*	0.849µM*	·	·	·
CCCN(Cc1ccc(N(C)C)cc1)CC1CC1	·	2.08µM*	-2.8	-22.1	-3.8%
Cc1cc2n(n1)C(c1ccc(N(C)C)cc1)Nc1ccccc1-2 (stereo not drawn)	86.0%	2.5%	47.5*	48.1*	-31.3%
CCOC(=O)C1(CC2CCCCO2)CCN(S(=O)(=O)c2ccc(C)s2)CC1 (stereo not drawn)	?	-7.8%	11.2	28.5	0.6%
CC1CCCN(C(=O)CSCC(=O)Nc2nc(-c3cccs3)cs2)C1 (stereo not drawn)	·	?	13.5	40.5	-7.5%
Cc1ccc(C)c(N2CCN(C(=O)c3csc4ccccc34)CC2)c1	-12.6%	-14.7%	-3.2	-1.0	-27.0%
Cc1oc(-c2ccccc2F)nc1CS(=O)(=O)CC(=O)NCCN1CCCC1	?	38.2%	-2.6	-14.1	5.2%
O=C(Nc1ccc2c(c1)OCCO2)c1cccc(S(=O)(=O)N2CCCCC2)c1	16.1%	·	20.1*	83.7*	12.6%
COc1ccc2oc(=O)c(-c3nnc(N)s3)cc2c1	8.9%	?	18.1*	44.8*	·
SMILES	Pf growth 48h	Pf growth 96h	Cycloheximide cs	Shiga inhibitor	NS1 inh
CCOC(=O)c1cccc(NC(=O)c2cncc(Br)c2)c1	?	-23.4%	41.4*	45.8*	1.6%
CN(C)c1nc(Nc2ccc(Cl)cc2)nc(OCC#N)n1	-19.3%	?	-1.6	-16.4	-26.1%
COc1cc([N+](=O)[O-])ccc1NC(=O)c1cccc(NC(=O)C(C)C)c1	4.4%	49.9%	1.9	11.2	·
Clc1ncnc2scc(-c3ccccc3)c12	?	?	-2.1	-13.5	6.4%
Cc1nc2ccc(S(=O)(=O)Nc3cc(-c4nc5cccnc5s4)ccc3C)cc2s1	152.6%	104.2%	74.9*	85.4*	-25.4%
C=CCn1c(=O)c2ccccc2n2c(SCc3nc(N)nc(Nc4ccccc4C)n3)nnc12	8.28µM*	?	1.5	-5.6	?
COc1cccc(N2CCN(C(=O)C3CCC(=O)N(C4CCCCCC4)C3)CC2)c1 (stereo not drawn)	8.28µM*	?	12.4	16.6	22.0%
